High-throughput results (PubChem BioAssay)
Compounds with a hit are over-represented: about 19% of the library has one in this group of screens.
DT40 TDP1 no CPT: qHTS for Inhibitors of human tyrosyl-DNA phosphodiesterase 1 (TDP1): qHTS in cells in absence of CPT | DT40 Tdp1-/- hTDP1 cells, no CPT, ATP luminescence, 48 h | Potency, µM (highest dose often 46.2 µM), actives largely listed as inhibitors | hit rate 15% among 420,000; note: nearly all actives have a fitted effect of over 55% in size
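DT40 Tdp1-/-;hTDP1 cells, no CPT (DMSO vehicle only), 400 cells/well; compounds pin-transferred; ≥48 hr, 37 °C; CellTiter-Glo 30 min RT dark, luminescence read.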
HT1080NT lethal: qHTS for induction of synthetic lethality in tumor cells producing 2HG: qHTS for the HT-1080-NT fibrosarcoma cell line. HT-1080-NT fibrosarcoma viability, CellTiter-Glo ATP luminescence, 48 h. Potency, µM (top dose mostly 46.1 µM), usual class: cytotoxic. hit rate 1.6% among 360,000. AID 686970, 2013;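 note: NT is the 2HG producing partner of a matched IDH1 knockdown line; nearly all actives have a fitted effect of over 55% in size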
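Compounds were tested in concentration-response format on HT-1080-NT cells for 48 hours at 37 degrees C. Cell viability came from CellTiter-Glo luminescence; curves were classified by r2, response magnitude and activity.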
HT1080 IDH1KD tx: qHTS for induction of synthetic lethality in tumor cells producing 2HG: qHTS for the HT-1080-IDH1KD cell line; HT-1080 IDH1 knockdown viability, ATP luminescence, 48 h; Potency, µM (highest dose often 46.1 µM), most hits filed as cytotoxic; hit rate 2% among 360,000; AID 686971, 2013
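Knockdown cells (IDH1KD HT-1080) received compounds 2 h after plating at 750 cells/well and were kept 48 h at 37 °C in 5% FBS RPMI. A CellTiter-Glo luminescence read gave % activity for curve fitting.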
TDP1 cell CPT: qHTS for Inhibitors of human tyrosyl-DNA phosphodiesterase 1 (TDP1): qHTS in cells in presence of CPT | chicken DT40 Tdp1-/-;hTDP1 cells + 20 nM CPT, ATP luminescence, 48 h | Potency, µM (series often up to 46.2 µM), usual class: inhibitors | hit rate 12% among 420,000; note: nearly all actives have a fitted effect of over 55% in size
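Chicken DT40 Tdp1-/- cells stably complemented with human TDP1 were seeded at 400 cells/well in medium containing 20 nM camptothecin, exposed to pin-transferred compounds, and grown at 37 °C for at least 48 hr. Viability was read as ATP luminescence.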
IL-1B inflam inh: qHTS for Inhibitors of Inflammasome Signaling: IL-1-beta AlphaLISA Primary Screen; activity change, % at 57.5 µM; AID 743279, 2014; hit rate 4.7% among 360,000; THP-1 LPS/ATP IL-1B secretion, AlphaLISA, 16 h; active compounds read low; in the data active = activity change below about -50%; inconclusive = mostly about -30% to -49%
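Secreted IL-1B measured by AlphaLISA bead assay after 16 h compound exposure of THP-1 cells; compounds (final up to 57.5 uM) added 1 h before LPS (250 ng/mL) and ATP (1.25 mM) stimulation; lower signal means less secretion.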
Hits are given with their value; i = inactive; ? = inconclusive; nt = not tested or not shown; [ ] = dose if it differs, or a comment. Unless noted, calls come from the whole dose curve; as a rule, active = well fitted curve in the direction sought with a large enough effect; inconclusive = small, poorly fitted or top-dose-only effect, or another doubt; inactive = no such curve, though single readings can be large; an effect the other way counts as inactive or inconclusive.

SMILES	DT40 TDP1 no CPT	HT1080NT lethal	HT1080 IDH1KD tx	TDP1 cell CPT	IL-1B inflam inh
Cc1ccc(C)c(CN2C(=O)c3ccccc3S(=O)(=O)c3ccc(C(=O)N(C)C4CCCCC4)cc32)c1	21µM	nt	nt	?	nt
COc1ccccc1NC(=O)c1c(NC(=O)Cc2ccccc2)sc2c1CCC(C(C)(C)C)C2 (configuration not stated)	i	nt	nt	i	nt
COC(=O)[C@]12CCCCC=C1N(Cc1cccc3ccccc13)C(=O)[C@H](CC(=O)N1CCN(C(=O)c3ccco3)CC1)C2	?	?	?	?	i
Cc1ccccc1N(CC(=O)Nc1ccccc1C(=O)NCc1ccco1)S(=O)(=O)c1ccccc1	16µM	?	21µM	?	i
Cc1ccc2c(c1)N(C(=O)N1CCC(C(=O)NCc3ccccc3C)CC1)CC(C)O2 (configuration not stated)	16.4µM	nt	nt	20.6µM	nt
COc1ccc2oc(C)c(C(=O)c3ccc(C)cc3)c2c1	?	i	i	i	i
CC(C)(C)C(=O)CSc1nc2c(c(-c3cccs3)c1C#N)CCC2	23µM	i	i	?	i
Cc1ccc2nc(Cl)c3cc(C(=O)N4CCCCC4C)sc3c2c1 (configuration not stated)	23µM	nt	nt	?	nt
COC(=O)C(=NNc1c(C)n(C)n(-c2ccccc2)c1=O)C(=O)OC	i	?	i	i	i
O=S1(=O)CCOCCCN1Cc1ccc(F)cc1	?	nt	nt	i	nt
CCOC(=O)c1c(C)n(-c2ccc(C)cc2)c2ccc(OCC(O)CNCC3CCCO3)cc12 (configuration not stated)	18.4µM	?	i	16.4µM	-54.1
COc1ccc2cc(CN(CC3CCCO3)C(=O)Nc3ccccc3OC)c(=O)[nH]c2c1 (configuration not stated)	4.6µM	2.6µM	2.3µM	4.1µM	i
O=C(CNC(=O)c1sc2ccccc2c1Cl)NCc1cccc(C(F)(F)F)c1	i	i	i	i	i
CNC(=S)N1CCN(c2ccc(Cl)c(Cl)c2)CC1	16µM	i	i	23µM	-58
CCc1ccc2[nH]c(=O)c(CN(CCCN3CCOCC3)C(=O)Nc3ccc(F)cc3)cc2c1	13µM	?	?	?	?
CC(C)Cc1cc(C(=O)N2CCCC(CCC(=O)N(C)CCc3ccccn3)C2)no1 (configuration not stated)	i	i	i	i	i
NS(=O)(=O)c1ccc(NC(=O)C2Cc3ccccc3N2C(=O)c2ccccc2)cc1 (configuration not stated)	i	nt	nt	i	nt
COc1ccc(OC)c(NC(=O)c2cc3c(=O)n4ccccc4nc3n2C)c1	i	i	i	i	i
O=C(c1csnn1)N1CCC[C@@]2(CCN(c3ccncc3)C2)C1	i	nt	nt	i	nt
COc1cc2c(cc1OC)CN(C(=O)CSc1nnc(C)s1)CC2	i	i	i	i	i
C/C(Cl)=C/Cn1c(SCC(C)C)nc2c1c(=O)[nH]c(=O)n2C	8.2µM	i	i	?	i
Cc1nn(C)cc1CN(C)C(=O)c1nn2c(c1Cl)NC(c1cccs1)CC2C(F)(F)F (configuration not stated)	12.6µM	i	i	?	i
Cc1nc(CC(=O)Nc2cc(Cl)ccc2C)cs1	i	nt	nt	i	nt
COc1ccc(N2CCN(C(=O)c3oc4ccccc4c3NC(=O)CCc3cc(OC)no3)CC2)cc1	i	i	i	?	i
COc1ccc(C2CC(=O)C3=C(C2)Nc2ccccc2NC3c2coc3ccccc3c2=O)cc1OC (configuration not stated)	26µM	i	i	16µM	?
Cc1ccc(N2CCN(c3ncccc3[N+](=O)[O-])CC2)c(C)c1	?	i	i	i	-50
CN(C)C(=O)c1ccc(NC(=O)CC2SC(N3CCCC3)=NC2=O)cc1 (configuration not stated)	i	i	i	i	i
C[C@H](CCC(=O)O)[C@H]1CC[C@H]2[C@H]3C(C[C@H](O)[C@]12C)[C@@]1(C)CC[C@@H](O)C[C@H]1C[C@H]3O (some centres not stated)	i	nt	nt	i	nt
COc1ccc2[nH]c(C(=O)O)c(CCN3C(=O)c4cccc([N+](=O)[O-])c4C3=O)c2c1	i	i	i	i	i
